Test results from PubChem BioAssay AID1030 (National Center for Advancing Translational Sciences (NCATS), 2008).
“And” between values parts separate entries of the source, which are not always exact repeats. Identical values can stand only once. Out of some 220,000 compounds screened, about 16,000 (7.3%) were called active. Inconclusive results (about 25%) are left out. The call rests on the fitted dose curve; in most records, active means well fitted inhibition curve with a large enough effect (not every such curve was filed as active); inconclusive means small, poorly fitted or top-dose-only effect, or another doubt; inactive means no such curve, though single readings can be large or run the other way. The entries come from a sample that favours actives as a whole. Where a call stands in place of a potency, no number is given.
Potency means the concentration at half of the fitted maximal effect.

These molecules were tested against Aldehyde dehydrogenase 1A1 (Homo sapiens) (UniProt P00352) (assay: qHTS Assay for Inhibitors of Aldehyde Dehydrogenase 1 (ALDH1A1)). Details: Purified ALDH1A1, NADH fluorescence, propionaldehyde substrate; series mostly up to 75.3 µM.
Chain of Aldehyde dehydrogenase 1A1 (Homo sapiens) (P00352 whole entry, looked up): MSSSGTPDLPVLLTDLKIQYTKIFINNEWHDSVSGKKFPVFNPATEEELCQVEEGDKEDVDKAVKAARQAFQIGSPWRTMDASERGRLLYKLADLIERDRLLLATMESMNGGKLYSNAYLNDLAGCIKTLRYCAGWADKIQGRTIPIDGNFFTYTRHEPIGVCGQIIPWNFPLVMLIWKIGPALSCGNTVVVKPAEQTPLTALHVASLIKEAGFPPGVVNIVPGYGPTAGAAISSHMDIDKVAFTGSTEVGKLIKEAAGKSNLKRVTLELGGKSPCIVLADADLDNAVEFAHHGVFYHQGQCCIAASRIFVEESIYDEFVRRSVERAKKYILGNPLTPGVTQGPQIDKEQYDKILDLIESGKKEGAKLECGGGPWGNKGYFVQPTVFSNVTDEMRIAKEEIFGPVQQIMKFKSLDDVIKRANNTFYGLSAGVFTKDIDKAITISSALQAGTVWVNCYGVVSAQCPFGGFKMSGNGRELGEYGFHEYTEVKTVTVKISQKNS
`CCCn1c(C(=O)c2ccccc2OC)nc2ccccc21` was tested, and the Potency was “inactive”. For `NCC[Se][Se]CCN`, the Potency was 3.55 µM (active). With `CC[C@H]1CN2CCc3cc(OC)c(OC)cc3[C@@H]2C[C@@H]1C[C@H]1NCCc2cc(OC)c(OC)cc21` the Potency was “inactive”. For `c1ccc2sc(C3CCCNC3)nc2c1` (stereo not given), the Potency was “inactive”. For `COc1ccc(C(=O)C2CCCN(Cc3ccc(C)s3)C2)cc1OC` (stereo not given), the Potency was “inactive”. With `C[C@H]1CC[C@@]2(NC1)O[C@@H]1C[C@H]3[C@@H]4CC=C5C[C@@H](O)CC[C@]5(C)[C@@H]4CC[C@]3(C)[C@@H]1[C@@H]2C` the Potency was “inactive”. `Cc1cc(C)cc(NC(=S)NC2CC3CCCC(C2)N3Cc2cccs2)c1` (stereo not given) was tested, and the Potency was “inactive”. With `CN(C)C1C(=O)C(C(N)=O)=C(O)[C@@]2(O)C(=O)C3=C(O)c4c(O)cccc4[C@@](C)(O)C3C[C@@H]12` (stereo not given in full) the Potency was “inactive”. In the case of `Cc1ccsc1C(=O)C1CCCN(Cc2ccc(O)cc2)C1` (stereo not given), the Potency is reported as “inactive”. `CN(C)CCCN=Cc1c(O)n(Cc2ccco2)c(=O)[nH]c1=O` was tested, and the Potency was “inactive”. In the case of `C=CCN1CCC23c4c5ccc(O)c4O[C@H]2C(=O)CC[C@@]3(O)C1C5` (stereo not given in full), the Potency is reported as “inactive”. In the case of `O=C(CN1CCCC1=O)NCCc1ccccc1`, the Potency is reported as “inactive”. In the case of `CO[C@@H]1C[C@@H](C[C@H]2CC[C@H](C)[C@@H]([C@@H](C)C(=O)O)O2)O[C@]2(O[C@](C)([C@H]3CC[C@@](C)(C4OC([C@H]5O[C@@](O)(CO)[C@H](C)C[C@@H]5C)C[C@@H]4C)O3)C[C@H]2C)[C@@H]1C` (stereo not given in full), the Potency is reported as “inactive”. `CC(=O)NC(=O)NC(C)Cc1ccccc1` (stereo not given) was tested, and the Potency was “inactive”. In the case of `Cc1cccc([C@H](C)c2cnc[nH]2)c1C`, the Potency is reported as “inactive”. `Cc1ccc(-c2nn(CCC#N)cc2C(=O)O)cc1C` was tested, and the Potency was “inactive”. With `COc1ccc2c3c1O[C@H]1C[C@@H](O)C=C[C@@]31CCN(C)C2` the Potency was “inactive”. With `CC(C)(O)c1[se]c2ccccc2c1I` the Potency was “inactive”. With `COC(=O)N(c1ccc(OC)cc1)P1(=S)OCCC(C)O1` (stereo not given) the Potency was 2.24 µM (active). For `CCOc1ccc(C2SCC(=O)Nc3c2c(C)nn3C2CCOC(C)(C)C2)cc1` (stereo not given), the Potency was “inactive”. For `CCCC[N+]1(C)C2CC(OC(=O)C(CO)c3ccccc3)CC1C1OC12` (stereo not given), the Potency was “inactive”. `O=C(O)C1C2CCC(O2)C1C(=O)O` (stereo not given) was tested, and the Potency was “inactive”. In the case of `c1ccc2sc(SNC3CCCCC3)nc2c1`, the Potency is reported as 0.794 µM (active). `COc1ccc(C2=NOC(COC(=O)c3ccc4ccccc4n3)C2)cc1` (stereo not given) was tested, and the Potency was 5.62 µM (active). In the case of `CC(C(=O)Nc1ccc(Cl)cc1Cl)N1CC=C(c2ccccc2)CC1` (stereo not given), the Potency is reported as “inactive”. For `O=C(CSC1c2ccccc2-c2ccccc21)N/N=C/c1ccccc1`, the Potency was “inactive”. With `CCN1C[C@]2(COC)C(O)C[C@H](OC)[C@@]34C5C[C@]6(O)C(OC)C(O)[C@](OC(C)=O)(C5C6OC(=O)c5ccccc5)C(C(OC)C23)C14` (stereo not given in full) the Potency was “inactive”. `NCC(O)c1ccc(O)cc1` (stereo not given) was tested, and the Potency was “inactive”. In the case of `CCN1C[C@@]2(COC)CC[C@H](OC)[C@]34[C@@H]1[C@]1(OCO[C@@]15C[C@@H](OC)C1C[C@H]3[C@H]5[C@@H]1OC)[C@H](O)[C@@H]24`, the Potency is reported as “inactive”. In the case of `C[C@@H]1C[C@@H]2O[C@H]2/C=C\C=C\C(=O)Cc2c(Cl)c(O)cc(O)c2C(=O)O1`, the Potency is reported as “inactive”. `CNC(C)[C@@H](O)c1ccccc1` (stereo not given in full) was tested, and the Potency was “inactive”. `COC1=C[C@]23CCCN2CCc2cc4c(cc2[C@@H]3[C@@H]1O)OCO4` was tested, and the Potency was “inactive”. In the case of `O=C1C2(Cl)C3(Cl)C4(Cl)C(Cl)(Cl)C5(Cl)C3(Cl)C1(Cl)C5(Cl)C24Cl` (stereo not given), the Potency is reported as “inactive”. With `c1ccc(C2NCc3ccccc3-n3cccc32)cc1` (stereo not given) the Potency was “inactive”. For `O=c1oc2ccccc2c(O)c1C(c1ccccc1O)c1c(O)c2ccccc2oc1=O`, the Potency was “inactive”. In the case of `CC1(C)C(c2ccccc2)=NC(c2cccnc2)=[N+]1[O-]`, the Potency is reported as “inactive”. In the case of `CC(C)CC(C)Nc1ccc(Nc2ccccc2)cc1` (stereo not given), the Potency is reported as 14.1 µM (active). In the case of `ClCCBr`, the Potency is reported as “inactive”. In the case of `O=C(OCC(=O)c1cccs1)C1=COCCO1`, the Potency is reported as 14.1 µM (active). For `CC[N+]1(C)CCCC(OC(=O)C(O)(c2ccccc2)c2ccccc2)C1` (stereo not given), the Potency was “inactive”. With `CC(=O)Cc1ccc(OC(C)C)cc1` the Potency was “inactive”. With `COC(=O)c1ccc2[se]c(CC3CCCCC3)c(I)c2c1` the Potency was “inactive”. `CC(=O)Nc1ccccc1C(=O)OCC(=O)c1cccc2ccccc12` was tested, and the Potency was “inactive”. With `Fc1ccc(C(OCCN2CCN(C/C=C\c3ccccc3)CC2)c2ccc(F)cc2)cc1` the Potency was “inactive”. With `N#CC1=C(N)Oc2c(c(=O)oc3ccccc23)C1c1ccccc1OC(=O)c1cccs1` (stereo not given) the Potency was “inactive”. In the case of `C=CCSSCC=C`, the Potency is reported as 6.31 µM (active). For `CCOC(=O)C1CN(C)CCC1=O` (stereo not given), the Potency was “inactive”. For `CN(C)/C=C(\C=[N+](C)C)c1[nH]ncc1[N+](=O)[O-]`, the Potency was “inactive”. For `CCCOC(=O)C1C2c3ccccc3C(c3ccccc32)C1C(=O)O` (stereo not given), the Potency was “inactive”. `CCC/C(=N\O)c1c[nH]c2ccccc12` was tested, and the Potency was “inactive”. In the case of `Cn1c(O)c(C=NCCCC(=O)O)c(=O)n(C)c1=O`, the Potency is reported as “inactive”. With `CC[N+](CC)(CC)CCCCCCCCCC[N+](CC)(CC)CC` the Potency was “inactive”. `CCCCCCCCCCCCCC(=O)O[C@@H]1[C@@H](C)[C@@]2(O)[C@@H](C=C(CO)C[C@]3(O)C(=O)C(C)=C[C@@H]23)[C@@H]2C(C)(C)[C@]12OC(C)=O` was tested, and the Potency was “inactive”. `O=C1NC(=O)N(c2ccc(F)cc2)C(=O)/C1=C/c1ccc2c(c1)CCCN2Cc1ccccc1` was tested, and the Potency was 0.158 µM (active). For `CN1CCN(C(=O)O[C@@H]2c3nccnc3C(=O)N2c2ccc(Cl)cn2)CC1`, the Potency was “inactive”. `CCCCC(=O)N/N=C/c1c(O)n(CC)c(=S)n(CC)c1=O` was tested, and the Potency was “inactive”. With `CCN(CC)P(=O)(Oc1cccc(C)c1)N(CC)CC` the Potency was “inactive”. In the case of `CC(=O)CC(C)C`, the Potency is reported as 12.6 µM (active). `CC(C)(c1ccc(OC[C@@H]2CO2)cc1)c1ccc(OC[C@H]2CO2)cc1` was tested, and the Potency was “inactive”. For `ClC(Cl)(Cl)c1ccccc1`, the Potency was “inactive”. For `O=C1C2CCN(CC2)C1(CO)CO`, the Potency was “inactive”. In the case of `CC(C)n1c(=O)c(C=Nc2ccc(Br)cc2)c(O)n(Cc2ccco2)c1=O`, the Potency is reported as 14.1 µM (active). For `C=CCN1C(=O)C2(C(C(=O)OCC)=C(N)Oc3c2c(=O)oc2ccccc32)c2ccccc21` (stereo not given), the Potency was 0.398 µM (active). For `CCc1cccc2c(C#N)cn(CC(=O)N3CCOCC3)c12`, the Potency was “inactive”. In the case of `O=C1NC(=O)C(CCc2ccccn2)(Cc2cccc(Cl)c2Cl)C(=O)N1c1ccc(Br)cc1` (stereo not given), the Potency is reported as “inactive”. In the case of `CCOC(=O)c1ncn2c1[C@@H]1CCCN1C(=O)c1cc(OC)ccc1-2`, the Potency is reported as “inactive”. For `CN(C)C(=O)Oc1cc(=O)n2c3c(cccc13)CCC2`, the Potency was “inactive”. In the case of `COc1cc2c(cc1OC)[C@@H]1C(=O)c3ccc(O)c(CC=C(C)C)c3OC1CO2` (stereo not given in full), the Potency is reported as “inactive”. For `Cc1ccc(S(=O)(=O)O[C@H]2CN3CCC2CC3)cc1`, the activity, negative = inhibition was 4.24% [at 13.5 µM] (inactive). For `Cc1cccc(N2C(=O)NC(=O)/C(=C\c3cnn(-c4ccccc4)c3)C2=O)c1`, the Potency was 7.08 µM (active). `O=C(C1CC(=O)N(C2CCCC2)C1)N1CCC2(CC1)OCCO2` (stereo not given) was tested, and the Potency was “inactive”. With `COC1=C[C@@H]2[C@@H]3Cc4ccc(OC)c(O)c4[C@]2(CCN3C)CC1=O` the Potency was “inactive”. With `CC12CN3CC(C)(CN(C1)C3c1cccs1)C2` (stereo not given) the Potency was “inactive”. In the case of `CCOC(=O)C(O)(c1ccc(N=Cc2ccccc2O)c(C)c1)C(F)(F)F` (stereo not given), the Potency is reported as “inactive”. With `CC(=O)c1c(O)c(C)c(O)c(Cc2c(O)c3c(c(C(=O)/C=C/c4ccccc4)c2O)OC(C)(C)C=C3)c1O` the Potency was 17.8 µM (active) and 14.1 µM (active). In the case of `COc1ccc(CCn2c(O)c(C=NC3CC3)c(=O)[nH]c2=O)cc1OC`, the Potency is reported as “inactive”. `CN(C)c1ccc(/C=C2\CC3C4CC=C5CC(O)CCC5(C)C4CCC3(C)C2=O)cc1` (stereo not given) was tested, and the Potency was “inactive”. For `NC[C@H](O)c1ccc(O)cc1`, the Potency was “inactive”. `Cc1cc(-c2ccc(N)c(C)c2)ccc1N` was tested, and the Potency was 28.2 µM (active). In the case of `COc1cc(C(=S)N2CCOCC2)ccc1O`, the Potency is reported as 18.9 µM (active). With `COC(=O)CN1C(=O)C2(C(C(=O)OC)=C(N)Oc3ccccc32)C2=C1CC(C)(C)CC2=O` (stereo not given) the Potency was 1 µM (active). In the case of `CCOC(=O)CC1=C(C(=O)OCC)C2(C(=O)N1)C(C(=O)OC)=C(N)Oc1ccccc12` (stereo not given), the Potency is reported as “inactive”. With `C1CC[C@H]([C@@]23C[C@H](C[C@H]4CCCN[C@H]42)[C@@H]2CCCCN2C3)NC1` the Potency was “inactive”. For `CN(C)c1nc(N(C)C)nc(N(C#N)CCCl)n1`, the Potency was 6.31 µM (active). With `Cc1ccc(-c2cc(C(=O)N3CCC4(CC3)OCCO4)no2)cc1` the Potency was “inactive”. `O=Cc1cn(Cc2ccc(F)cc2Cl)c2ccccc12` was tested, and the Potency was 3.16 µM (active). With `CC1CCCCN1Cc1cccnc1` (stereo not given) the Potency was “inactive”. In the case of `c1ccc2sc(N3CCNCC3)nc2c1`, the Potency is reported as “inactive”. For `CC(=O)c1c(O)c(C)c(O)c(Cc2c(O)c3c(c(C(=O)/C=C\c4ccccc4)c2O)OC(C)(C)C=C3)c1O`, the Potency was 22.4 µM (active). In the case of `c1ccc(CN2CC[C@@]3(CCCNC3)C2)cc1`, the Potency is reported as “inactive”. In the case of `CCOC(=O)C1=C(C)OC(N)=C(C(=O)OC)C12C(=O)Nc1ccc(Br)cc12` (stereo not given), the Potency is reported as “inactive”. For `O=C(NCC(c1cccnc1)N1CCN(c2ccccc2)CC1)Oc1ccccc1` (stereo not given), the Potency was “inactive”. `CCOCCc1c(O)[nH]c(=S)[nH]c1=O` was tested, and the Potency was “inactive”. In the case of `C/C(=C\C=C/[C@@H](C)C(=O)O)[C@H]1CN[C@H](C(=O)O)[C@@H]1CC(=O)O`, the Potency is reported as “inactive”. `ClC(Cl)=C(Cl)C(Cl)=C(Cl)Cl` was tested, and the Potency was “inactive”.
